Screening results as filed in PubChem.
Pf Dd2 growth: qHTS Primary assay for Inhibitors of Plasmodium falciparum Dd2 growth in vitro; P. falciparum Dd2 growth, SYBR Green, 72 h; Potency, µM (top dose mostly 28.9 µM), for inactives: at the highest dose activity, negative = inhibition, usual class: inhibitors; hit rate 4.3% among 120,000; AID 1347417, 2020; active = well fitted inhibition curve with a large enough effect;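 note: plate controls were DMSO vehicle for no effect and reference drug for full effect; nearly all actives have a fitted effect of over 65% in size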
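Infected erythrocytes (Dd2, 0.3% parasitemia, 2.5% hematocrit final) are added to compound in RPMI-1640/Albumax II medium, grown 72 h at 37C in low oxygen, then lysed with saponin/Triton-X containing SYBR Green and read by fluorescence.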
* hit, by the source's call; ! = repeats disagree; [ ] = another dose, or the depositor's remark. The sample as a whole holds a higher share of hits than the screen did. Potency is the fitted concentration of half-maximal effect.

Screening Cc1ccc(NC(=O)c2cc3n(n2)CC(c2ccc4c(c2)OCO4)OC3)cc1 (stereo not drawn) returned Pf Dd2 growth inactive.
For COc1ccc(CNC(=O)C(=O)Nc2cc(Cl)ccc2OC)cc1 the results were Pf Dd2 growth inactive.
Screening Cc1ccc(CNC(=O)CC2=C3CCCCC3N(Cc3ccc(F)cc3)C2=O)cc1 (stereo not drawn) returned Pf Dd2 growth inactive.
For CC1(C)NC(=O)N(CC(=O)N[C@@H]2COCC[C@H]2Oc2ccc(C#N)cc2)C1=O the results were Pf Dd2 growth 0%.
`CN(C)c1ccc2ncc(Nc3ccccc3Cl)n2n1` gave Pf Dd2 growth -16%[44.1 µM].
`Cc1cc(C)cc(N2C(=O)CSC23C(=O)N(CC(N)=O)c2ccccc23)c1` (stereo not drawn) gave Pf Dd2 growth -13%.
Screening O=C1NC2(CCN(Cc3ccsc3)CC2)COc2ccccc21 returned Pf Dd2 growth 3.2µM*.
`COc1cc(-c2onc(C)c2C(=O)NCCc2ccc(F)cc2)cc(OC)c1OC` gave Pf Dd2 growth inactive.
`CC1CCCCN1C(=O)CSc1nc(-c2ccccc2)no1` (stereo not drawn) gave Pf Dd2 growth 10µM*.
Screening O=C1NCCOCCCN(C(=O)C2CCCC2)[C@H]2CCCC[C@@H]12 returned Pf Dd2 growth -22%.
Screening COc1ccc(-c2noc(C(=O)NC3CC3)c2[C@H](C)O)cc1 returned Pf Dd2 growth -14%[44.1 µM].
`O=CN1CCC(Cn2cnc3cccnc32)CC1` gave Pf Dd2 growth 22%[44.1 µM].
For CNC(=O)[C@@H]1CN(S(=O)(=O)c2cc(F)ccc2C)C[C@H]1C1CCN(C)CC1 the results were Pf Dd2 growth -18%.
`Cc1ccc(C(=O)N2CCc3sc(C(=O)NCc4ccc(F)cc4F)cc3C2)cc1` gave Pf Dd2 growth -14%.
O=C([C@@H]1C[C@H](Oc2cccnc2)CN1C(=O)c1cccnc1)N1CCCC1 was read as Pf Dd2 growth 15%.
Screening OC1CCOC2(CCN(Cc3ccccc3OC(F)(F)F)CC2)C1 (stereo not drawn) returned Pf Dd2 growth 5.6µM*.
`Cc1ccc(S(=O)(=O)c2nnn3c2nc(NCc2ccccc2)c2sccc23)cc1` gave Pf Dd2 growth inactive.
`NCC(=O)N1Cc2ccccc2CC12CCCN(C(=O)c1ccccc1)C2` (stereo not drawn) gave Pf Dd2 growth 8.9µM*.
CC1=C[C@@H](CN2CCN(c3ccccc3)CC2)[C@H](C(C)C)C[C@H]1Cc1nnc(-c2cncn2C)o1 was read as Pf Dd2 growth 4µM*.
Screening Cc1ncccc1C(=O)N1CCCCCCNC(=O)[C@@H]2CCCC[C@@H]21 returned Pf Dd2 growth 3%.
Cc1ccc(Cn2cc(S(=O)(=O)c3ccc(Cl)cc3)c(=O)c3cc4c(cc32)OCO4)cc1 was read as Pf Dd2 growth -1%.
`CCOc1ccccc1NC(=O)N1CCCCCCNC(=O)CC1c1ccccc1` (stereo not drawn) gave Pf Dd2 growth -41%.
Screening COc1ccc(NC(=O)c2ccco2)cc1NC(=O)C(C)(C)Oc1ccc(Cl)cc1 returned Pf Dd2 growth 10µM*.
Screening CC(C)(Oc1nn(Cc2cccc(Cl)c2)c2ccccc12)C(=O)NCCCn1ccnc1 returned Pf Dd2 growth -12%.
For CCOc1ccccc1CNC(=O)c1noc(-c2ccc3c(c2)OCO3)n1 the results were Pf Dd2 growth -2%.
For CCC(C)NC(=O)C(C)N1C(=O)COc2ccc(C(=O)COc3ccc(OC)cc3)cc21 (stereo not drawn) the results were Pf Dd2 growth -28%.
Screening CN(C)c1ccc(C(CNS(=O)(=O)c2ccc(Cl)cc2)N2CCCC2)cc1 (stereo not drawn) returned Pf Dd2 growth 13µM*.
O=C1NCC(=O)N2CCN(C3CCN(Cc4ccco4)CC3)CC12 (stereo not drawn) was read as Pf Dd2 growth 5%.
`CCc1ccc(C(=O)N2CCN(C(=O)c3nnn4c3COC(c3ccc(F)cc3)C4)CC2)cc1` (stereo not drawn) gave Pf Dd2 growth -6%.
Screening N#CCCN1CCN(C(=O)CCc2cc3ccccc3[nH]c2=O)CC1 returned Pf Dd2 growth -24%.
For O=C(Nc1ccc2c(N3CCCC3)ncnc2c1)c1ccccc1Cl the results were Pf Dd2 growth 13µM*.
Cc1ccc(C)c(NC(=O)c2cnn(-c3ccc(F)cc3F)c2C2CCNCC2)c1 was read as Pf Dd2 growth 39%.
`COc1ccc(-c2nc(C3CC3)nc3c2CCN(C(=O)c2ccc4c(c2)OCO4)CC3)cc1` gave Pf Dd2 growth 11µM*.
CCCCn1cc(S(=O)(=O)c2cc(C)ccc2C)c(=O)c2cc(F)c(N3CCC(C)CC3)cc21 was read as Pf Dd2 growth 46%.
Screening CCn1c2c(c(=O)n1Cc1ccccc1)CCN(Cc1nccs1)C2 returned Pf Dd2 growth 25%[44.1 µM].
Screening O=C(NC1CC1)c1nc(-c2cccc(C(F)(F)F)c2)c2ccccn12 returned Pf Dd2 growth -19%.
O=C(N[C@@H]1CN(Cc2ccccn2)CCC[C@H]1O)c1ccc(OCc2ccccc2)cc1 was read as Pf Dd2 growth 2.5µM*.
Screening Cc1c(C(=O)OC2CCCCCC2)[nH]c2c1C(=O)CC(c1ccc(Cl)cc1)C2 (stereo not drawn) returned Pf Dd2 growth -9%.
Screening COc1cc2c(cc1OC)C(CNC(=O)C1CCCC1)N(C(=O)NC(C)C)CC2 (stereo not drawn) returned Pf Dd2 growth inactive.
For Cc1cc(C(=O)N2CC[C@H](CO)[C@H](O)C2)cc2sc(N)nc12 the results were Pf Dd2 growth -6%.
O=C(c1ccc2c(Cl)c3c(nc2c1)CCCC3)N1CCN(c2ccccc2F)CC1 was read as Pf Dd2 growth 24%.
`CCNCc1ccc(-c2ccc(F)cc2)o1` gave Pf Dd2 growth inactive.
Screening C[C@H]1[C@@H]2[C@@H](O)[C@H]([C@H](C)C(=O)N3CCCCC3)CC[C@@]2(C)CC[C@@H]1NC(=O)c1cncnc1 returned Pf Dd2 growth inactive.
`Cc1ncc(CO)c(CN2CCC3(Cc4ccccc4CNC3=O)C2)c1O` (stereo not drawn) gave Pf Dd2 growth 4%.
`CC(C)Oc1ccc2c(NC(=O)c3ccc(=O)n(C)n3)nn(CC(F)(F)F)c2c1` gave Pf Dd2 growth 6%.
COc1ccc(-c2ccc3nc(-c4ccccc4)oc3c2)c(OC)c1OC was read as Pf Dd2 growth inactive.
For CCOCCCNC(=O)c1cc2c(-c3ccc(OC)c(OC)c3)nn(C)c2s1 the results were Pf Dd2 growth inactive.
CCc1ccc(S(=O)(=O)N2CCCC(Cn3cnc4cccnc43)C2)cc1 (stereo not drawn) was read as Pf Dd2 growth -5%.
COc1ccc(N2C(=O)CSC23C(=O)N(Cc2ccccc2F)c2ccccc23)cc1Cl (stereo not drawn) was read as Pf Dd2 growth inactive.
Screening COCc1cc(C[C@@H]2C[C@H](NC3CCOCC3)C2(C)C)no1 returned Pf Dd2 growth -12%[44.1 µM].
O=C(Nc1cc2c(cc1C(=O)c1ccccc1Cl)OCCO2)c1ccc(Br)cc1 was read as Pf Dd2 growth 13%.
For COc1ccc(-c2cn3c(n2)sc2cc(C(=O)Nc4ccc(C)c(Cl)c4)ccc23)cc1 the results were Pf Dd2 growth 6.3µM*.
Screening CCOc1ccccc1N1CCN(C(=O)c2ccc3c(c2)N(C)C2CCCCN2C3=O)CC1 (stereo not drawn) returned Pf Dd2 growth 5µM*.
COc1ccc2c(CNCc3ccccc3OC)c(C(=O)O)n(Cc3ccc(F)cc3Cl)c2c1 was read as Pf Dd2 growth 274%[0.0462 µM].
